# Screen size: about 300,000 compounds; about 3,600 (1.2%) were called active. The list comes from a sample in which actives are over-represented; it also holds similar structures and randomly drawn compounds. A number with no mark means an inactive call. Cut-off read from the data, not from the text of the source: active = activation above about 30% (passing the limit was not always enough); inconclusive = no clear call, values can overlap the other calls.
# Test: Wnt/beta-catenin pathway activators, primary screen, cell-based, plate reader, single point (AID 743398);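 note: 0% = neutral control wells and 100% = positive control wells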
# Settings: Wnt/beta-catenin reporter cell assay, activator, at 9.35 µM, hits give high values
row,Structure (SMILES),activation
1,CCOC(=O)[C@]12CCCC=C1N(Cc1cccc3ccccc13)C(=O)[C@H](CC(=O)NCC13CC4CC(CC(C4)C1)C3)C2,-3.35%
2,CC(=O)c1ccc(-c2cnc3c(NC=O)cc(-c4cccc(NS(C)(=O)=O)c4)cn23)cc1,1.57%
3,CC1(C(=O)Nc2cccc3cccnc23)CCN1C(=O)CCC1CCCC1 (stereo not drawn),-4.88%
4,COc1ccc(Cn2c(=O)oc3ccccc32)cc1,8.74%
5,CC(=O)c1cnc(-c2ccccc2)s1,2.94%
6,CCCCOc1ccc(-c2nnc(-c3ccco3)o2)cc1,46.7% (active)
7,CS(=O)(=O)c1ccc(Cl)c(NC(=O)Nc2ccccc2)c1,1.45%
8,O=C(NCCCn1ccnc1)c1ccccc1F,-0.169%
9,C=CCSc1nc2ccccc2[nH]1,0.251%
10,COC(=O)[C@H](CC(C)C)NC(=O)N1CCCCC1C (stereo partly drawn),39.6% (active)
11,O=[N+]([O-])c1cc(C(F)(F)F)ccc1NN=C1CCCC1,6.33%
12,O=C(Cc1ccc([N+](=O)[O-])cc1)NCCS(=O)(=O)N1CCN(c2ccccc2)CC1,-2.6%
13,Fc1cccc(Cc2c(-c3cccc(Cl)c3)nc3ccc(Br)cn23)c1,16.8%
14,CCOC(=O)[C@]12CCC=C1N(Cc1ccco1)C(=O)[C@H](CC(=O)NCc1cccc(C(F)(F)F)c1)C2,-1.73%
15,O=C1NC[C@H](Cc2ccc(O)cc2)N(C[C@@H]2CCCN2C[C@H](Cc2ccccc2)N2C[C@H](Cc3ccccc3)N(CC3CCCCC3)C(=O)C2=O)C1=O,-2.18%
16,Cc1cc(C)nc(Nc2cc([N+](=O)[O-])ccc2C)n1,-0.166%
17,CCOC(=O)c1sc(NC(=O)COc2ncnc3ccccc23)c(C(=O)OCC)c1C,-6.66%
18,O=S1(=O)c2ccc(Br)cc2-n2nncc2CN1Cc1cccc(Cl)c1,-0.853%
19,CCC(c1nnnn1-c1ccc2c(c1)OCCO2)N1CCN(c2ccc(C(F)(F)F)cn2)CC1 (stereo not drawn),0.0485%
20,CCOC(=O)[C@]12CCCC=C1N(Cc1ccc(Cl)cc1Cl)C(=O)[C@H](CC(=O)N1CCCCC1)C2,-0.046%
21,Fc1ccc(-c2csc(-c3ccc(C4SCCS4)cc3)n2)cc1F,34% (active)
22,CCN1C(=O)[C@@H]2[C@@H]3CN(S(=O)(=O)c4ccccc4C)[C@@H](c4ccc(Cl)cc4)[C@@H]3C(=O)C[C@@H]2C1=O,-1.76%
23,OC[C@@H]1CN(Cc2ccc(F)cc2)C[C@H](n2cnc3c(NC4CCCC4)ncnc32)O1,-2.91%
24,Cc1cccc(C(=O)OCC(=O)Nc2ccc(F)cc2)c1,-0.891%
25,COC(=O)[C@@]12C[C@@H](CC(=O)NCCCCc3ccccc3)C(=O)N(Cc3ccccc3)C1=CCC(C)(C)C2,-3.6%
26,O=C(/C=C/c1ccccc1)Nc1nnc(SCC(=O)c2ccc3ccccc3c2)s1,-11.8%

row,Structure (SMILES),activation
1,CC(C)C[C@H](NC(=O)CC1CCCC1)C(=O)N1CCC[C@H]1C(=O)NCc1ccccc1,3.46%
2,Cc1ccc(NC(=O)Nc2ccc3oc(C)nc3c2)cc1,53.7% (active)
3,O=C(Nc1ccc2ccccc2c1[N+](=O)[O-])c1ccccc1,55.8% (active)
4,CCCC(=O)N1c2ccc(-c3csc(N)n3)cc2CC1C (stereo not drawn),56.5% (active)
5,O=C(O)/C=C/C(=O)Nc1ccc(F)cc1F,-1.57%
6,CSCCC(c1nnnn1Cc1ccccc1)N1CCN(C/C=C/c2ccccc2)CC1 (stereo not drawn),-2.2%
7,CCc1nc2ccc(C(=O)NC3CCN(Cc4ccccc4)CC3)cn2c1N(CC)CCOC,-0.563%
8,CSCCC(C(=O)NC(C)(C)C)n1c(-c2ccccc2)nc2ccccc21 (stereo not drawn),2.95%
9,CC(C)c1cc(C(=O)NC2CCCCCC2)c2ccccc2n1,-2.8%
10,c1c2c(cc3sc(N4CCCCC4)nc13)OCCO2,1.11%
11,CCCCCCn1c(=O)n2n(c1=O)C[C@]1(OC(=O)NCc3ccc(OC)c(OC)c3)CN(S(=O)(=O)c3ccc(C)cc3)C[C@]1(O)C2,-4.95%
12,COC(=O)C1=C(C(=O)OC)C2C=C(C(C)C)C1C(=O)C2(C)O (stereo not drawn),-3.31%
13,O=[N+]([O-])c1ccccc1N/N=C1\CCc2ccccc21,47.7% (active)
14,CCOC(=O)N1CCN(C(=O)c2ccccc2N(Cc2ccccc2)S(=O)(=O)c2ccc(OC)cc2)CC1,-3.31%
15,Cc1[nH]n(C)c(=O)c1C(=O)c1c(-c2c(Cl)cccc2Cl)noc1C,4.17%
16,CCCc1nc2c3ccccc3ccn2c1Cc1ccccc1C(F)(F)F,-0.94%
17,COc1ccc(CCNC(=O)CSc2nc(-c3ccc(OC)c(OC)c3)ccc2C#N)cc1,-3.46%
18,COc1cccc(-c2cc(NC(C)=O)c3ncc(-c4cccc(C(C)=O)c4)n3c2)c1,-1.27%
19,O=C(Nc1ccccc1N1CCN(C(=O)c2ccccc2)CC1)c1ccc2c(c1)OCO2,1.55%
20,O=C1c2ccccc2NC(c2ccccc2O)N1NS(=O)(=O)c1ccccc1 (stereo not drawn),-0.668%
21,CC(=O)Nc1ccc(-c2nc3ccccc3o2)cc1,62% (active)
22,COc1ccc(-c2cn3cccnc3n2)cc1,26.2%
23,Cc1ccccc1N(C(=O)CNC(=O)c1cccs1)C(C(=O)NC1CCCC1)c1ccncc1 (stereo not drawn),-0.349%
24,O=C(Nc1ccc(F)cc1)c1cc2c(s1)CCCC2,53% (active)
25,COc1ccc(OC)c(C(O)c2ncc(-c3cccc(C(F)(F)F)c3)[nH]2)c1 (stereo not drawn),-1.7%
26,CC(=NNC(N)=O)c1ccc(Cl)c(-n2cccc2)c1,-7.68%

row,Structure (SMILES),activation
1,O=C(Nc1ccc(Cl)cn1)c1ccc2c(c1)OCCO2,24.2%
2,COc1cccc(/C=N/Nc2ccc(Cl)nn2)c1,10.5%
3,CC(C)CNc1cccc2c1S(=O)(=O)N[C@H](C)CO2,-4.07%
4,O=Cc1ccc(Oc2cccc(C(F)(F)F)c2)nc1,0.99%
5,COc1ccc(-c2cc3c(c4c2ccn4C)C2CCC3C2)cn1 (stereo not drawn),-0.553%
6,CCOC(=O)[C@]12CCCC=C1N(CCC1=CCCCC1)C(=O)[C@H](CC(=O)N1CCN(C(=O)c3ccco3)CC1)C2,-1.88%
7,O=C1Nc2ccccc2C1=NN=Cc1ccco1,0.126%
8,Cn1cccc1C(=O)OCC(=O)c1ccc(Br)s1,47.9% (active)
9,Brc1ccc(-c2noc(-c3ccccc3)n2)o1,43.9% (active)
10,Cn1c(NC(=O)c2ccccc2)nc2ccccc21,19.2%
11,N#CCCN(C(=O)Nc1ccc(Cl)c(Cl)c1)C1CCCCC1,2.31%
12,CC(NC(=O)CSc1nc2c(cc1C#N)CN(C)CC2)c1ccccc1 (stereo not drawn),-0.152%
13,Cc1ccc(C(=O)NNC(=O)c2cccs2)cc1,6.9%
14,COc1ccc(OCC(=O)Nc2nnc(-c3ccco3)s2)cc1,-4.19%
15,CCc1cccc(CC)c1N1C(=O)CC(Sc2ccccc2N)C1=O (stereo not drawn),2.41%
16,Cc1nc2c(OCc3ccc(Cl)cc3Cl)cccn2c1N(C)CC1CC1,-3.96%
17,COC(=O)[C@]12CCCCC=C1N(Cc1cccc3ccccc13)C(=O)[C@H](CC(=O)N1CCOCC1)C2,2.09%
18,COc1ccc(-c2cc(C(=O)NCCCn3ccnc3)no2)cc1,6.05%
19,Cc1cc(C)c(C#N)c(SCC(=O)Nc2ccccc2)n1,39.1% (active)
20,O=C(NCCC1=CCCCC1)c1ccc(-n2cncn2)cc1,36.7% (active)
21,COc1cccc(/C=C2\SC(=S)N(CCCC(=O)N3CCOCC3)C2=O)c1,3.86%
22,Cc1cccc(C)c1NC(=O)COC(=O)c1c(C)nn(-c2ccccc2)c1C,2.07%
23,N#Cc1ccccc1NC(=O)c1ccc2c(c1)OCO2,3.38%
24,CC(O)(c1cccc(F)c1)c1nc(-c2ccc3c(c2)OCO3)cs1 (stereo not drawn),-1.63%
25,Cc1nn(-c2ccc([N+](=O)[O-])cc2)c(N)c1-c1ccccc1,37.5% (active)
26,O=C1C(Sc2cccc(F)c2)=C[C@@]2(O)CC[C@@H](O)[C@]1(Sc1cccc(F)c1)[C@H]2O,-1.51%

row,Structure (SMILES),activation
1,O=C(COc1ccc([N+](=O)[O-])cc1)Nc1ccc(N2CCCC2)cc1,-2.41%
2,CN(C)C(=O)c1ccc(NC(=O)COC(=O)c2cc3c(s2)CCCCC3)cc1,0.414%
3,C[C@H](NC(=O)[C@@H]1CCCN1C(=O)[C@@H]1CCCN1C(=O)c1ccccc1)c1ccccc1,-3.41%
4,O=S(=O)(Nc1ccc2nc(-c3ccco3)[nH]c2c1)c1ccccc1,37.5% (active)
5,Cc1ccc(C(=O)CSc2ccccc2C(=O)O)cc1,31.9% (active)
6,COc1ccc2oc(N)nc2c1,2.19%
7,O=C(NCCc1c[nH]c2ccccc12)c1cccc(Br)c1,0.278%
8,CCN(CC)C(=O)C1=C(C)N(Cc2ccc(F)cc2)C(=O)C(CC(=O)NCc2cccc3ccccc23)C1 (stereo not drawn),-3.01%
9,CC1CCN(C(=O)c2ncn3c2C(=O)N[C@@H](C)C3)CC1,-1.28%
10,CCCCOCC1CN(CCCC)S(=O)(=O)c2c(Oc3ccc(F)cc3)cccc2O1 (stereo not drawn),-5.54%
11,COc1cccc(CNc2nc(NCc3cccs3)nc3ccsc23)c1,-1.69%
12,COC(=O)c1ccc(CN2C(=O)[C@]3(OCCC=C[C@H]3C)c3c(Br)cccc32)cc1,-10.3%
13,CCN(CC)C(=O)CSc1ncnc2c1cnn2-c1ccccc1,61.3% (active)
14,Nc1ncnc2c1ncn2[C@@H]1O[C@H](C(=O)N[C@@H](CCc2ccccc2)C(=O)NCC(=O)N2CCOCC2)[C@@H](O)[C@H]1O,-8.65%
15,COc1cc(/C=N/Nc2nc3ccccc3s2)ccc1O,76.9% (active)
16,O=C(c1cc(-c2ccccc2O)on1)N1CCCC1,57.5% (active)
17,O=C(Nc1c(Cl)c(C2CC2)nn1-c1ccccc1)C(Cl)(Cl)Cl,-2.16%
18,CCNc1nc(NCC)nc(N/N=C/c2ccc(O)c(OC)c2)n1,-3.98%
19,CCc1ccc(C2=CC(=O)CC(C)(C)C2=O)cc1,-1.61%
20,COc1ccc(Cl)cc1S(=O)(=O)N1CCC(O)(c2ccc(Cl)cc2)CC1,61.9% (active)
21,Cc1ccc(S(=O)(=O)N2C[C@]3(O)C[C@@H]4C(=O)N(c5ccccc5)C(=O)[C@@H]4C[C@]3(OC(=O)NC3CC3)C2)cc1,-1.31%
22,O=C(Cc1nn[nH]n1)NCCC1=CCCCC1,1.57%
23,O=S(=O)(NCc1ccccn1)c1ccc(Br)s1,-6.83%
24,COc1ccc(SSc2ccc(OC)cc2C(=O)O)c(C(=O)O)c1,-2.15%
25,Cc1cc(C(=O)COc2ccccc2Cl)c(C)n1C1CC1,-1.86%
